In all, about 35,000 sequences were measured (“fluorescence intensity (a.u.)”: median about 10,000, highest 2% from about 52,000 on). Only a selection was taken, and the highest values are over-represented in it overall.

The test deals with T1, OsWOX13 (Oryza sativa, UniProt Q5QMM3 1-267).
T1 sequence: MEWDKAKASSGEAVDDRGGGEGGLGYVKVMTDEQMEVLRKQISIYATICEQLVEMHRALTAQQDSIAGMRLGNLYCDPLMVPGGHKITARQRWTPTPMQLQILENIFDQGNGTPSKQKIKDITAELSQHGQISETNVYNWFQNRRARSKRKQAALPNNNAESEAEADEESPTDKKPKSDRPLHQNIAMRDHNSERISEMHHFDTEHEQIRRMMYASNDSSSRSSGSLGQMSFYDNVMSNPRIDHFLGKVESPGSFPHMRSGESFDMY
The test is described as follows: protein-binding microarray (RPBM); PBS, 2% BSA, 51.3 ng/ul salmon testes DNA, 50 uM zinc acetate, 200 nM TF, 25 C, 1 h; high values mean tight binding. The following applies: protein: recombinant; tags: N-terminal polyhistidine and DsRed monomer fusion (pET32a); label: CyDye5-dUTP incorporated in the synthesized complementary strand; 3' TTTTT single-stranded linker to array surface; dsDNA, one strand shown. In short, it runs like this:
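Transcription factors, each fused N-terminally to a polyhistidine tag and DsRed, were expressed in E. coli BL21-CodonPlus and purified on Ni–NTA. A custom Agilent array was made double-stranded by primer extension with Cy5-dUTP and blocked with 2% BSA. It was incubated with 200 nM protein in PBS, 2% BSA, salmon testes DNA and 50 µM zinc acetate at 25 °C for 1 h, then washed. The binding signal is per-feature fluorescence intensity (arbitrary units) read on an Axon 4000B scanner.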
Consider “GTTTGTTAATTATTCACTAATCTCTAGTACTATAGTTGTACGGAGTCACCTAGTGCAG”, for which the binding signal was 17100 fluorescence intensity (a.u.).

With “GCTAATTAAGTCCATTGCACATAGATCGATATGTGTACACCGGAGTCACCTAGTGCAG”, the binding signal is 27700 fluorescence intensity (a.u.).

As to “CGACTGATTGGTTGGGGTCATGGTTGGAACAAAATTTCCTCGGAGTCACCTAGTGCAG”, the binding signal is 52800 fluorescence intensity (a.u.).

As to “TGACCTAATTAATTATTTAACTAATAATAATTAGTGATTACGGAGTCACCTAGTGCAG”, the binding signal was 44500 fluorescence intensity (a.u.).

“ATTAATGAACTGTGACATTTCCTTAATTTCATTTTGCTCTCGGAGTCACCTAGTGCAG”: the binding signal is 23800 fluorescence intensity (a.u.).

For the sequence “TAAGTAATTAATTAATCAATCAATTAATCAATTATTATCCCGGAGTCACCTAGTGCAG”, the binding signal was 52600 fluorescence intensity (a.u.).

Take “TTGCAATTGCCAATTTCTTTATTATATTGTTGGTTTAACTCGGAGTCACCTAGTGCAG”: the binding signal was 16700 fluorescence intensity (a.u.).

On to “ATGCCTGATTGGAAATCTACTATTACTATTCATGATACCGCGGAGTCACCTAGTGCAG”, for which the binding signal is 58500 fluorescence intensity (a.u.).

For the sequence “TAAGTAGATCGAAAATGTTTCAATCATTTAAATCAGGCGTCGGAGTCACCTAGTGCAG”, the binding signal was 4180 fluorescence intensity (a.u.).

For “ATTGGACCTGAACACTGCTAATTAATTGGTATAAGTCATCCGGAGTCACCTAGTGCAG”, the binding signal is 8360 fluorescence intensity (a.u.).

Take “TGATTGGTAATCAATCAATTATTATCATATACTCGCACTGCGGAGTCACCTAGTGCAG”: the binding signal was 62300 fluorescence intensity (a.u.).

Take “CCACTTTTAGATTTGACAATTAACTATTTGTCACTTTTAGCGGAGTCACCTAGTGCAG”: the binding signal was 23600 fluorescence intensity (a.u.).

“TATAATAATTAAAACTCAATCAATCATACGTTAATAGCACCGGAGTCACCTAGTGCAG”: the binding signal was 20000 fluorescence intensity (a.u.).

In the case of “TCGAGATGGATAATTAGATTGATTGATTGGCCGATAGCCCCGGAGTCACCTAGTGCAG”, the binding signal was 65100 fluorescence intensity (a.u.).

As for “AATAAAAGATTATCATATCTAAATAGAAGATATACCATCTCGGAGTCACCTAGTGCAG”, the binding signal was 4160 fluorescence intensity (a.u.).

“CACGGATTATTTTGAGCAATTACCGCTCTAATCCGGGGCGCGGAGTCACCTAGTGCAG”: the binding signal is 3600 fluorescence intensity (a.u.).

“TAAATATATTGTCAAATTATATTTAATGTTTTATTTGATACGGAGTCACCTAGTGCAG”: the binding signal was 3180 fluorescence intensity (a.u.).

For the sequence “GGTGATTAGACCGGTGATCTATACCGGTCAGACCGATAGCCGGAGTCACCTAGTGCAG”, the binding signal is 47800 fluorescence intensity (a.u.).

“GTAATTAGCTAATCAATCTTTTCGGCTGTGCTTAATTAACCGGAGTCACCTAGTGCAG”: the binding signal is 33500 fluorescence intensity (a.u.).

For “TTGATTGGGTCTGTGGTGGAACAGGACGATCATACATCACCGGAGTCACCTAGTGCAG”, the binding signal was 21000 fluorescence intensity (a.u.).

“TTCTGAATGTGATTGAATTAATTGGACTTGCGTTGACCTTCGGAGTCACCTAGTGCAG”: the binding signal is 59500 fluorescence intensity (a.u.).

For the sequence “TAGATTGGCTATAGATGAATTGGAGCTAGTAGTTGGCTATCGGAGTCACCTAGTGCAG”, the binding signal is 25400 fluorescence intensity (a.u.).

In the case of “ATTATTAATTTAATAGTATTGTAGTGATTCAGAGTACTAGCGGAGTCACCTAGTGCAG”, the binding signal was 19200 fluorescence intensity (a.u.).

Consider “CCTGATTTCTAAAGAAAGCCGTCCGGTTTTAACTGAGTCTCGGAGTCACCTAGTGCAG”, for which the binding signal was 10100 fluorescence intensity (a.u.).

With “AGTGATTAGTGAAGCAAAGGAAGACGACGAGTGACACGAGCGGAGTCACCTAGTGCAG”, the binding signal is 21900 fluorescence intensity (a.u.).

As to “AATATTATTTATATGTAATTACATAAGTAATATGTAATTTCGGAGTCACCTAGTGCAG”, the binding signal was 9490 fluorescence intensity (a.u.).

With “GATGATGATGGATGCGATTGACTGATGAGACGTCTGCTAACGGAGTCACCTAGTGCAG”, the binding signal is 50300 fluorescence intensity (a.u.).

Turning to “GCCCACTCATAATTTCTCCCTTGATTTGTAAAGAAATAAGCGGAGTCACCTAGTGCAG”, the binding signal was 16000 fluorescence intensity (a.u.).

Regarding “TTGTATAAATTGCTATTAGATTGGCTATATATGAATTAGACGGAGTCACCTAGTGCAG”, the binding signal is 37500 fluorescence intensity (a.u.).

On to “TCCAGGTGATGGTAATGATATTGACATGCCCTCATCTAGTCGGAGTCACCTAGTGCAG”, for which the binding signal was 3770 fluorescence intensity (a.u.).

With “GATTAGATTGATCATTGATCGATCAGTGCCATTAATTGAGCGGAGTCACCTAGTGCAG”, the binding signal is 30900 fluorescence intensity (a.u.).

Consider “GGCGACAAGACAGATAGACAGAAGCCATTCATATCGAACCCGGAGTCACCTAGTGCAG”, for which the binding signal is 5190 fluorescence intensity (a.u.).

As to “ACCGTAACCTGATTGATAATTTACTGATTTACTCATTGTTCGGAGTCACCTAGTGCAG”, the binding signal is 64700 fluorescence intensity (a.u.).

As for “GGAGAGCAATCAAGCGAAATTGACACGTGTCACGGCAGTGCGGAGTCACCTAGTGCAG”, the binding signal was 30300 fluorescence intensity (a.u.).

As to “AAAGAGAACACATAATTGATTTGGAGCACCCAAATAATTTCGGAGTCACCTAGTGCAG”, the binding signal is 15200 fluorescence intensity (a.u.).

For “ACTAATCATCACATCGCTGTCTCAGATTCTCAGTGACAGACGGAGTCACCTAGTGCAG”, the binding signal is 4120 fluorescence intensity (a.u.).

As to “GCTCGATTGGATAATTCTTCTGCATAACTAGCCAGTGGAGCGGAGTCACCTAGTGCAG”, the binding signal is 26800 fluorescence intensity (a.u.).

“ATACCTTATTGAAATATGATTGTTCGACTGGTTACTGAATCGGAGTCACCTAGTGCAG”: the binding signal is 19500 fluorescence intensity (a.u.).

As to “GTTCGATTGAGATAGCTCTTAACATCAGTGACTTCTAGCCCGGAGTCACCTAGTGCAG”, the binding signal was 3800 fluorescence intensity (a.u.).

For “CTAATAACAAAACAAATTACAGATTTCGCCTGTAATATGCCGGAGTCACCTAGTGCAG”, the binding signal is 9460 fluorescence intensity (a.u.).

With “CGGGTTTGATTTGATTTGATTTTGATTTTGATTTGCTTCTCGGAGTCACCTAGTGCAG”, the binding signal was 53400 fluorescence intensity (a.u.).

Turning to “TATAGTGCAGATTTTGAAATTGATGAGTGCACGTTTGGGCCGGAGTCACCTAGTGCAG”, the binding signal is 6560 fluorescence intensity (a.u.).

As to “CCAAATTTGGTAATTTAGAATTTGAACTAGCGTGAGAAAACGGAGTCACCTAGTGCAG”, the binding signal was 19800 fluorescence intensity (a.u.).

“CATGGATAATTTGTTTTGGAGTGACACACTGACACTGATGCGGAGTCACCTAGTGCAG”: the binding signal was 9780 fluorescence intensity (a.u.).

Consider “CATGATTTGACAATATGGTGATACAGTAAATATTTGCTAACGGAGTCACCTAGTGCAG”, for which the binding signal was 40600 fluorescence intensity (a.u.).

(Values after PMC7819943, “Rice protein-binding microarrays: a tool to detect cis-acting elements near promoter regions in rice”.)
